Assay outcomes from PubChem.
Sampled rows, rich in hits. Any-hit rate of the full collection: about 19%.
RORg inh – blocks mouse ROR gamma transcriptional activity; P51450; Drosophila S2 Gal4-RORgamma UAS-luciferase reporter, 20 h; Potency, µM (titrated, usually from 53.6 µM), without a hit: at the highest dose activity change, negative = inhibition, actives largely listed as inhibitors; actives 5.4% (n = 310,000); AID 2551; further: nearly all actives have a fitted effect of over 60% in size
Target sequence (P51450 whole entry, looked up, the tested form may be a part): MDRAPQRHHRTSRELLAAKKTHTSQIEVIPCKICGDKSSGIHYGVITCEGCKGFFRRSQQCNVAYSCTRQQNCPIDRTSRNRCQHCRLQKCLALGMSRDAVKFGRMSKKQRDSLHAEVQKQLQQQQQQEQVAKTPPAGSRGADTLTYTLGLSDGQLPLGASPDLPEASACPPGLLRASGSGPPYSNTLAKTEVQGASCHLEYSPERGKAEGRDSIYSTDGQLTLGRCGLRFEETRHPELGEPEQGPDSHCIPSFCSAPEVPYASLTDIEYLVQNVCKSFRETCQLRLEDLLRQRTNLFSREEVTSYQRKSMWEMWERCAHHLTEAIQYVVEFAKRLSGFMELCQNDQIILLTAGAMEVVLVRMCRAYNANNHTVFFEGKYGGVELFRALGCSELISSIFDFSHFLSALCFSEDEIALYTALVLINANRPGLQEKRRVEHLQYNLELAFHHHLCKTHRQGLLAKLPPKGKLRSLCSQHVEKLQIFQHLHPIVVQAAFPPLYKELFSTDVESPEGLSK
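Drosophila Schneider cells stably carrying a metallothionein-driven Gal4 DBD–ROR gamma fusion and a UAS-Photinus luciferase reporter were exposed to compound for 1 hr, then induced with copper sulfate (700 uM final) for 20 hr at ambient temperature before luminescence reading.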
TDP1 block – TDP1 (human) enzyme inhibition. Q9NUW8. recombinant TDP1, AlphaScreen DNA substrate cleavage. Potency, µM (doses to about 130 µM), without a hit: at the highest dose activity change, negative = inhibition, hits mostly inhibitors. actives 0.28% (n = 350,000). AID 485290; further: nearly all actives have a fitted effect of over 40% in size
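Here, a 5' biotin and 3' phosphotyrosine-FITC DNA oligonucleotide reports Tdp1 activity: intact substrate bridges AlphaScreen beads, while cleavage leaves a 3' phosphate and drops signal. All incubations at room temperature.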
TDP1 cell noCPT – qHTS for Inhibitors of human tyrosyl-DNA phosphodiesterase 1 (TDP1): qHTS in cells in absence of CPT. DT40 Tdp1-/- hTDP1 cells, no CPT, ATP luminescence, 48 h. Potency, µM (titrated, usually from 46.2 µM), inactives show at the highest dose activity change, negative = growth inhibition, most hits filed as inhibitors. actives 15% (n = 420,000); further: nearly all actives have a fitted effect of over 55% in size
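No-CPT arm: Tdp1-/-;hTDP1 DT40 cells (400/well) plus compounds, incubated ≥48 hr at 37 °C. Readout CellTiter-Glo luminescence.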
Gal4-VP16 FLuc – Gal4-VP16 reporter inhibition counter-screen. Potency, µM (highest dose often 53.6 µM), for the others: at the highest dose activity, negative = inhibition, actives largely listed as inhibitors. actives 3.5% (n = 310,000). Drosophila S2 Gal4-VP16 UAS-luciferase, luminescence, 20 h. AID 2546;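 further: Gal4-VP16 expression switched on by copper sulfate through the metallothionein promoter; nearly all actives have a fitted effect of over 50% in size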
DT40 TDP1 CPT – DT40-hTDP1 cell growth loss with CPT; chicken DT40 Tdp1-/-;hTDP1 cells + 20 nM CPT, ATP luminescence, 48 h; Potency, µM (doses to about 46.2 µM), without a hit: top-dose activity change, negative = growth inhibition, most hits filed as inhibitors; actives 12% (n = 420,000); further: nearly all actives have a fitted effect of over 55% in size
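Cell growth measured by CellTiter-Glo luminescence after a minimum 48 h, 37 C compound exposure with 20 nM CPT in Tdp1-knockout DT40 cells stably expressing hTDP1, seeded 400/well; qHTS titration format.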
* hit, by the source's call; ? = inconclusive; . = no result given; [ ] = dose if it differs, or a comment. The call rests on the fitted dose curve; in most records, active means well fitted curve in the direction sought with a large enough effect; inconclusive means small, poorly fitted or top-dose-only effect, or another doubt; inactive means no such curve, though single readings can be large; an effect the other way counts as inactive or inconclusive. On the % scale 0 is the no-effect control and ±100 the full control effect; potency means the concentration at half of the fitted maximal effect.

SMILES | RORg inh | TDP1 block | TDP1 cell noCPT | Gal4-VP16 FLuc | DT40 TDP1 CPT
COc1ccccc1N1CCN(C(=O)CSc2nnc(NC(=O)C(C)C)s2)CC1 | 24.9% | 6.0% | ? | -6.8% | ?
COc1ccc(CCNC(=O)C23CN(Cc4ccccc4)CC2C(c2ccc([N+](=O)[O-])cc2)=NO3)cc1 (configuration not stated) | -7.3% | 9.5% | ? | -8.9% | ?
Cc1ccc(CNC(=O)[C@]2(C)CCC[C@@]3(C)C4CC[C@@]5(C)C[C@]4(CCC32)CC5=O)cc1 (some centres not stated) | . | 1.7% | ? | . | ?
CCCn1c(C(CO)Nc2nc(-c3cccc(Br)c3)cs2)nc2ccccc21 (configuration not stated) | 12.6µM* | . | ? | ? | ?
COC(=O)[C@]1(C)CCC[C@@]2(C)C3CC[C@@]4(C)C[C@]3(CCC21)CC4=NO (some centres not stated) | . | 0.2% | 20.6µM* | . | ?
COc1ccc(/C=C/c2nnc(NC(C)=O)s2)cc1 | -40.0% | -1.2% | -28.5% | -14.9% | 4.7%
CCc1cc(C(=O)N2CCCC(CNC(=O)c3ccc(-c4ccccc4)cc3)C2)no1 (configuration not stated) | 1.8% | 5.4% | 16.4µM* | 5.3% | ?
Clc1ccc(CN(Cc2ccccc2)C(c2cccs2)c2nnnn2C2CCCC2)cc1 (configuration not stated) | -81.2% | -2.0% | 14.6µM* | ? | 14.6µM*
COc1ccc(CNC(=S)N/N=C/c2ccncc2)cc1 | ? | -5.3% | -0.1% | ? | -4.9%
O=C(NCc1ccccn1)c1cc(S(=O)(=O)N2CCN(c3ccccc3)CC2)ccc1Cl | ? | 9.1% | 18.4µM* | -9.3% | 10.3µM*
COc1cccc(NC(=S)N(CCN2CCCCC2)Cc2ccco2)c1 | ? | 5.1% | -17.6% | 4.2% | ?
COc1ccc(C(=O)c2sc(NC(C)C)nc2N)cc1OC | -28.4% | 4.0% | 23.1µM* | ? | ?
c1cncc(-c2nn3c(Cn4nnc5ccccc54)nnc3s2)c1 | -1.1% | 4.9% | ? | -7.2% | ?
COc1ccc(CN(C(=O)c2oc3ccc(F)cc3c2C)C2CCS(=O)(=O)C2)cc1 (configuration not stated) | -0.3% | 3.9%[56.1 µM] | ? | 3.1% | ?
COc1ccc(-c2nnc(NC(=O)c3cccs3)s2)c(OC)c1 | -1.2% | -5.1% | 29.1µM* | -7.5% | 16.4µM*
COc1ccc(CCNC(=O)c2ccc(Br)cc2)cc1 | 4.6% | . | -20.7% | 7.0% | -11.3%
Cc1ccc(S(=O)(=O)N2CCN(C(=O)C3CCCO3)CC2)cc1C (configuration not stated) | 22.7% | 3.3% | ? | 2.5% | 5.9%
Nc1c(Cl)cc(C2=NCCn3c2c2ccc([N+](=O)[O-])cc2[n+]3[O-])cc1Cl | . | 9.8% | 5.8µM* | . | 1.84µM*
Cc1ccc(OCc2cc(C(=O)N3CCCC(C)C3)no2)cn1 (configuration not stated) | . | . | 20.6µM* | . | 16.4µM*
Cc1ccc2c(c1)N=C(c1ccccc1)CC(C(Cl)Cl)=N2 | 11.2µM* | 4.8% | ? | ? | ?
O=C(Cn1cncn1)N/N=C/c1ccccc1O | 8.91µM* | 6.5% | 13µM* | ? | 14.6µM*
CN1CCN(C(=O)/C(C#N)=C/c2ccc(OC(F)F)cc2)CC1 | -17.7% | 5.0% | -12.6% | 5.1% | 3.4%
COc1ccc(CNC(=O)Cc2csc(NC(=O)Nc3ccccc3OC)n2)cc1 | . | 0.3%[0.505 µM] | 14.6µM* | . | ?
COC(=O)c1cc(=O)nc(NN=Cc2ccco2)s1 | . | . | 15.5% | . | -20.2%
O=C(NCc1ccc2c(c1)OCO2)c1ccccc1Cl | . | . | 2.7% | . | -3.2%
SMILES | RORg inh | TDP1 block | TDP1 cell noCPT | Gal4-VP16 FLuc | DT40 TDP1 CPT
Cc1nc(C)c(/C(O)=C/c2nc3ccccc3oc2=O)s1 | -9.5% | -8.2% | 10.3µM* | -5.0% | 8.2µM*
Fc1ccc(C(c2nnnn2Cc2cccs2)N2CCN(C3CCCCC3)CC2)cc1 (configuration not stated) | -2.9% | 4.8% | 20.6µM* | 0.8% | ?
Cc1ccc2cc(CN(Cc3ccco3)C(=O)NC3CCCCC3)c(=O)[nH]c2c1C | ? | 7.3% | 29.1µM* | 8.0% | 16.4µM*
COc1ccc(C(=O)n2nc(N)c3cc4ccc(C)cc4nc32)cc1OC | . | -3.8% | -17.9% | . | 15.1%
COc1ccc(/C=C/C(=O)c2cc(O)ccc2O)cc1 | ? | 20.9%[56.1 µM] | 16.4µM* | 0.3% | 16.4µM*
CC(=O)NC(C)(c1ccccc1)c1nc(-c2cccc(F)c2)cs1 (configuration not stated) | . | . | ? | . | 29.1µM*
CCOC(=O)c1ccc(NC(=O)C2(N3C(=O)c4ccccc4C3=O)CCCC2)cc1 | . | . | 2.1% | . | -6.0%
COc1ccc(NC(=O)c2cc(-c3cc(Cl)ccc3OC)n[nH]2)cc1OC | . | . | ? | . | 20.6µM*
COCCCNCCCCOc1ccc(C)cc1[N+](=O)[O-] | 1.9% | -5.1% | -28.1% | 1.9% | -0.4%
Cc1ccc(N2C(=O)c3ccccc3C2C(=O)c2cc(C)ccc2O)cc1 (configuration not stated) | -1.5% | -2.6% | ? | -0.3% | ?
O=C(O)c1c[nH]c(=S)n1-c1ccc(F)cc1 | -21.5% | . | 2.9% | -16.3% | -8.5%
CC1CCCN(c2ccc3nc4ccccc4c(=O)n3n2)C1 (configuration not stated) | 8.91µM* | 5.3% | ? | 4.47µM* | ?
CN(C)c1nc(N(C)C)nc(N(C#N)CN2C(=O)c3ccccc3C2=O)n1 | -14.6% | -4.4% | . | 3.2% | .
CC(C)(C)c1ccc(CC(=O)N2CCC2(C)C(=O)NS(=O)(=O)c2cccs2)cc1 (configuration not stated) | . | . | 3.3% | . | 0.7%
Cc1cccc(-c2nc3c(cnn3-c3ccccc3)c(=O)n2-c2ccc(Br)cc2)c1 | . | -1.3%[12.3 µM] | 18.4µM* | . | ?
Cc1ccc(N(Cc2cc3cc(C)ccc3[nH]c2=O)C(=O)c2cccs2)cc1 | -5.9% | -2.6% | 23.1µM* | -1.6% | ?
COCOc1cccc(CN2CCC2(C)C(=O)Nc2cc(OC)ccc2OC)c1 (configuration not stated) | . | . | ? | . | 25.9µM*
COc1ccc(Cn2nnc(C(=O)Nc3ccc4c(c3)OCCO4)c2N)cc1Br | ? | -1.8% | 2.59µM* | 3.6% | 18.4µM*
Cc1nc(NC2=NCN(CCCN3CCOCC3)CN2)nc2c(C)cccc12 | -38.3% | 0.0% | 16.4µM* | 0.8% | ?
CCCCCC(=O)N1C[C@@H](O)[C@H](n2cc(C3CC3)nn2)C[C@@H]1c1ccc(Cl)cc1 | . | . | -31.9% | . | -21.6%
C[C@@]12CCC=C[C@H]1[C@H](c1ccc3ccccc3c1/C=C/c1ccccc1)N(Cc1ccccc1)C2=O | -5.2% | 3.5% | ? | 1.6% | 2.06µM*
